Drawing on the supplement of paper PMC6411743, this text covers NP40-soluble protein abundance for five targets.

± gives the standard deviation of the averaged measurements. About 5,400 targets were measured; listed, in parts, are those with the largest changes and a random draw of the rest.

Compound in the experiment: Nc1nc2c(ncn2[C@@H]2O[C@H](COP(=O)(O)OP(=O)(O)OP(=O)(O)O)[C@@H](O)[C@H]2O)c(=O)[nH]1 [guanosine triphosphate]
The experiment is described as follows: NP40-soluble protein abundance relative to vehicle (solubility fold change) (ratio); higher = more soluble protein in presence of GTP. As for the experimental part: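 Solubility proteome profiling in Jurkat crude lysate. Lysate was treated with Mg-GTP (0.1-10 mM) for 10 min at room temperature and 3 min at 37 °C, then solubilised with 0.8% NP40 and benzonase, followed by ultracentrifugation. Proteins were quantified by TMT10 LC-MS/MS; the value is the NP40-soluble abundance relative to the NP40-processed vehicle, from 3 independent experiments.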

Sequence of UniProt Q14152 (Q14152 whole entry): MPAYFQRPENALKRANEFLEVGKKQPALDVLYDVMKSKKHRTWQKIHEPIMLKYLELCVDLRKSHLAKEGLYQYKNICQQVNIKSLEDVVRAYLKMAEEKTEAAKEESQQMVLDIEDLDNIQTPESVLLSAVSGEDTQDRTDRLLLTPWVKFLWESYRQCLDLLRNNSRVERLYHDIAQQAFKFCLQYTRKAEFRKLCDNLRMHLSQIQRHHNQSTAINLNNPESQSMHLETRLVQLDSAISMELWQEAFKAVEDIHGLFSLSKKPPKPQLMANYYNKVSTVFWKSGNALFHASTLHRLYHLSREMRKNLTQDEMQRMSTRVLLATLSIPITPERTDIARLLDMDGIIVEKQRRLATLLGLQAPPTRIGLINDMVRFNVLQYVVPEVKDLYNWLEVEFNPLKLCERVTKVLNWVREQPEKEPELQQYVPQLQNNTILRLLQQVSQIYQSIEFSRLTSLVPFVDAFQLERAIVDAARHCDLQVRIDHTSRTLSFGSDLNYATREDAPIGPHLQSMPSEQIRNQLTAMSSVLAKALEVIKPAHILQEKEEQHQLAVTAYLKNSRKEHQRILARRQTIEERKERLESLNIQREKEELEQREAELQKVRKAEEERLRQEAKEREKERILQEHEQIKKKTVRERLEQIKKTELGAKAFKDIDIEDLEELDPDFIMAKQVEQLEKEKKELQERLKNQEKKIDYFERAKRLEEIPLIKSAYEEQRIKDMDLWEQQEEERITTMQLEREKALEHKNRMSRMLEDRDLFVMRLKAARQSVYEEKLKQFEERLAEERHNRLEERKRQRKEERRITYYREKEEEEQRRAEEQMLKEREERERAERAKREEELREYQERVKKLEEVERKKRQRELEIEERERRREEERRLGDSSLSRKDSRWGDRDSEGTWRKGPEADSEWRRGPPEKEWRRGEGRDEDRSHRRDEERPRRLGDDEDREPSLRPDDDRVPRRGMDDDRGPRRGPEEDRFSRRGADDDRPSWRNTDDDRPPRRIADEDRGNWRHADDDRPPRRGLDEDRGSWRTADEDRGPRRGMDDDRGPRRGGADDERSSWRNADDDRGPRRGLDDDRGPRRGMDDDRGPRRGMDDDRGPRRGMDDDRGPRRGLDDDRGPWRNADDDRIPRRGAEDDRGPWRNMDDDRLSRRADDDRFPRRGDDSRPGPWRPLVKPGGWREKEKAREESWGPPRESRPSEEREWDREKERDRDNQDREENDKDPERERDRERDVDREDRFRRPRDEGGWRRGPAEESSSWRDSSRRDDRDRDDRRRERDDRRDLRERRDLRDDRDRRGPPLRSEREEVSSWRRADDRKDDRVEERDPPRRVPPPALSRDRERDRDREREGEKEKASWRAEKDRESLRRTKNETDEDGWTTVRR
Sequence of UniProt Q13573 (Q13573 whole entry): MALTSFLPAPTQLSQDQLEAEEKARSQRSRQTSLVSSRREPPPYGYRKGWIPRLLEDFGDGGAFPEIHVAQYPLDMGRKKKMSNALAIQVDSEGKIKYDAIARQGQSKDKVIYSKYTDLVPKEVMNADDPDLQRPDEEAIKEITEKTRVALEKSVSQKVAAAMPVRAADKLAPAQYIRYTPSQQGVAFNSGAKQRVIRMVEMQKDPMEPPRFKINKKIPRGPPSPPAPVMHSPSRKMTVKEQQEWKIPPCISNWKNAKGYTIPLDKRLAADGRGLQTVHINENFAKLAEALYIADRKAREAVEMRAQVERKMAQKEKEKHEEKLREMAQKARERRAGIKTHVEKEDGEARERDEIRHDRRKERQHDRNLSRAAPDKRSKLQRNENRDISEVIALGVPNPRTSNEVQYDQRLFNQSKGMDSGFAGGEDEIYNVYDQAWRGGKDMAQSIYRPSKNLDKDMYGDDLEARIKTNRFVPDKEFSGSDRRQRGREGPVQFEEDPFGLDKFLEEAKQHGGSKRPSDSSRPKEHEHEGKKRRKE
Sequence of UniProt Q63HQ0 (Q63HQ0 whole entry): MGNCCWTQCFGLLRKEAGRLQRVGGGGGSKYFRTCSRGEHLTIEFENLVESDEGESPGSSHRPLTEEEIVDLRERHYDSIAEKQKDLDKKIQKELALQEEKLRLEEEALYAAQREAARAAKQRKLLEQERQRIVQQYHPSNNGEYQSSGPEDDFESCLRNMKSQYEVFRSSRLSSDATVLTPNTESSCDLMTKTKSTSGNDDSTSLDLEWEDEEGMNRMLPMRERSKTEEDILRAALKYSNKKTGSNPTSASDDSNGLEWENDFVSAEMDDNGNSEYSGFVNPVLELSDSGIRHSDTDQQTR
Sequence of UniProt Q68D91 (Q68D91 whole entry): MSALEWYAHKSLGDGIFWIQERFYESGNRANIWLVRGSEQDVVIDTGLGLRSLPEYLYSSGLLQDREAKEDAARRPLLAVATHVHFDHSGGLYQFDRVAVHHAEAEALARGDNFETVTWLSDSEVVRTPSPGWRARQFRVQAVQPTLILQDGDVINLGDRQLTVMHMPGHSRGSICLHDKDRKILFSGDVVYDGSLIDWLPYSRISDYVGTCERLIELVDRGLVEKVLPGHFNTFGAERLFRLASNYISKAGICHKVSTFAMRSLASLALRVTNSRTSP

As for UniProt P62277, the NP40-soluble protein abundance reads like this: (concentration: 0.1mM) 0.945 ± 0.11; (concentration: 0.5mM) 0.964 ± 0.11; (concentration: 1mM) 1.03 ± 0.22; (concentration: 2mM) 1.02 ± 0.3; (concentration: 4mM) 0.802 ± 0.25; (concentration: 6mM) 0.796 ± 0.27. For the same target, the NP40-soluble protein abundance is, setting by setting: (concentration: 8mM) 0.626 ± 0.17; (concentration: 10mM) 0.816 ± 0.29.

As for UniProt Q63HQ0, the NP40-soluble protein abundance was 0.923 ± 0.075 (concentration: 0.1mM); 0.935 ± 0.056 (concentration: 0.5mM); 0.951 ± 0.099 (concentration: 1mM); 0.911 ± 0.13 (concentration: 2mM); 1.02 ± 0.16 (concentration: 4mM); 0.961 ± 0.12 (concentration: 6mM). For the same target, the NP40-soluble protein abundance (concentration: 8mM) was 0.952 ± 0.091 and the NP40-soluble protein abundance (concentration: 10mM) is 0.972 ± 0.11.

Turning to SNW1 (UniProt Q13573), the NP40-soluble protein abundance was 0.96 ± 0.049 (concentration: 0.1mM); 0.94 ± 0.064 (concentration: 0.5mM); 0.97 ± 0.028 (concentration: 1mM); 0.94 ± 0.071 (concentration: 2mM); 0.942 ± 0.063 (concentration: 4mM); 0.959 ± 0.041 (concentration: 6mM). The NP40-soluble protein abundance (concentration: 8mM) came to 1.01 ± 0.046 and the NP40-soluble protein abundance (concentration: 10mM) worked out at 1.03 ± 0.051.

EIF3A (UniProt Q14152): the NP40-soluble protein abundance is, setting by setting: (concentration: 0.1mM) 1.05 ± 0.031; (concentration: 0.5mM) 1.08 ± 0.018; (concentration: 1mM) 1.09 ± 0.062; (concentration: 2mM) 1.18 ± 0.12; (concentration: 4mM) 1.38 ± 0.23; (concentration: 6mM) 1.53 ± 0.28. For the same target, the NP40-soluble protein abundance is, setting by setting: (concentration: 8mM) 1.74 ± 0.34; (concentration: 10mM) 1.94 ± 0.38.

As to MBLAC2 (UniProt Q68D91), the NP40-soluble protein abundance was determined as 1.09 ± 0.12 (concentration: 0.1mM); 1.03 ± 0.1 (concentration: 0.5mM); 1 ± 0.11 (concentration: 1mM); 1.02 ± 0.13 (concentration: 2mM); 1.01 ± 0.11 (concentration: 4mM); 0.941 ± 0.13 (concentration: 6mM). For the same target, the NP40-soluble protein abundance is, setting by setting: (concentration: 8mM) 0.952 ± 0.097; (concentration: 10mM) 0.929 ± 0.14.
